The values that follow come from the supplement of paper PMC10849652.

The full data set covers some 7,900 targets. This sample favours those with a hit. About 0.6% of all pairs of compound and target were hits. A number with no mark means an inactive call.

UniProt Q13137, sequence (Q13137 whole entry, looked up): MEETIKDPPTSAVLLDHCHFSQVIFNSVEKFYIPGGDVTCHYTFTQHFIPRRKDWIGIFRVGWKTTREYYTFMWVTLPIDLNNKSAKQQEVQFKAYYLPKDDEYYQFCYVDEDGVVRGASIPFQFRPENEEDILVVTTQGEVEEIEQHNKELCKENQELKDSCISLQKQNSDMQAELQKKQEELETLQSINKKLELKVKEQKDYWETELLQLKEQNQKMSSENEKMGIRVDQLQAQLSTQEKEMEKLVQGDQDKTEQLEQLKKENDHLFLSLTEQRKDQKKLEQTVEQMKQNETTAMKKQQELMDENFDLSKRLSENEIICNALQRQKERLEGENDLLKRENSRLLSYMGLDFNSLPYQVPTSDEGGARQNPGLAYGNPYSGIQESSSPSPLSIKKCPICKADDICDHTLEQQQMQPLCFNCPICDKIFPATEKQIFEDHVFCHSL
UniProt Q99439, sequence (Q99439 whole entry, looked up): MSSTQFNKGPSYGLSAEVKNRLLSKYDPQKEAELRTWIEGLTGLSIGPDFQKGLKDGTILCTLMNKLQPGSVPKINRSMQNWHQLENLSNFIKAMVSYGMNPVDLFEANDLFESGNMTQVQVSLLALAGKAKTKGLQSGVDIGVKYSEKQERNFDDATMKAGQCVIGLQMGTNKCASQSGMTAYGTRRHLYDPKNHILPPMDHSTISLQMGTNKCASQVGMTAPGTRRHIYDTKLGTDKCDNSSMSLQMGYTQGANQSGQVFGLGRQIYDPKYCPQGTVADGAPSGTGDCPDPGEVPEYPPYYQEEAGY
UniProt Q96JM3, sequence (Q96JM3 whole entry, looked up): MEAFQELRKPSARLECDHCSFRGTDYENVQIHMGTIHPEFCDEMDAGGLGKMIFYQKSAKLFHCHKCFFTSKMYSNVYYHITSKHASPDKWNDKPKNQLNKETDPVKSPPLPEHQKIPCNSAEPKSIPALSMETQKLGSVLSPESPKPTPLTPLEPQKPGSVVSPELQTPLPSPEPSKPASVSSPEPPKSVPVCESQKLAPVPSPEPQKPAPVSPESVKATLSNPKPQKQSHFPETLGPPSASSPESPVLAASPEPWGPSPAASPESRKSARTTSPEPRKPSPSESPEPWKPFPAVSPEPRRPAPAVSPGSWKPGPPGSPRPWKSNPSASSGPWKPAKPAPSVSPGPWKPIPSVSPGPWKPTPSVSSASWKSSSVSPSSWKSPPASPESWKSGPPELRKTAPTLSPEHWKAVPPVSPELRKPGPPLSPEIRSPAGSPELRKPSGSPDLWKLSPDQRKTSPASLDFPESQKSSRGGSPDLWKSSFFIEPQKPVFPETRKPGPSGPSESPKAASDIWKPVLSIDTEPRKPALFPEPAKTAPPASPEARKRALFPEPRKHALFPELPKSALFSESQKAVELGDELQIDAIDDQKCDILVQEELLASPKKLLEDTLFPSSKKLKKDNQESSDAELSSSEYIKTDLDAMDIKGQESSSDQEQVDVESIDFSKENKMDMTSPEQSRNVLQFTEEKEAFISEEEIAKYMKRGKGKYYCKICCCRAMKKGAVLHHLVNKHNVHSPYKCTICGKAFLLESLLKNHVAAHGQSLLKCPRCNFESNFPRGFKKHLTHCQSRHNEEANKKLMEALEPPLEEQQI
UniProt Q8NHZ8, sequence (Q8NHZ8 whole entry, looked up): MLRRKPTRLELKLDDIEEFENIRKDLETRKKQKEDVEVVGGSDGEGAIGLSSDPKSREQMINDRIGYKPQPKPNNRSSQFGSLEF
UniProt O00748, sequence (O00748 whole entry, looked up): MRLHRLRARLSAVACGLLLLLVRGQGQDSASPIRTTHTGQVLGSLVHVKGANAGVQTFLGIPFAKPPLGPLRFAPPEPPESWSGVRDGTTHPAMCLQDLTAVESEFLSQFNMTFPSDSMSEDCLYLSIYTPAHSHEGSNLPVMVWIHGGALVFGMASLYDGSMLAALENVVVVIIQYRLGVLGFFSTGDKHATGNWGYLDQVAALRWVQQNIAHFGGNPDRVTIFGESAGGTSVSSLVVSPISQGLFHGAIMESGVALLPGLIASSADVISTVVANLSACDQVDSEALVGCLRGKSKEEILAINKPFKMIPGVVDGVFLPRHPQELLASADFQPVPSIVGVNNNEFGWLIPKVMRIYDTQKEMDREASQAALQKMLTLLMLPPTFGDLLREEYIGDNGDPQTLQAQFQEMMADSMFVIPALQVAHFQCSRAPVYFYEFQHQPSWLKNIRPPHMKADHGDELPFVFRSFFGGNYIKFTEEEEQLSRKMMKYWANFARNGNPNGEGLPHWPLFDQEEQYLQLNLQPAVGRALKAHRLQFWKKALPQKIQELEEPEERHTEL
UniProt Q9UNS2, sequence (Q9UNS2 whole entry, looked up): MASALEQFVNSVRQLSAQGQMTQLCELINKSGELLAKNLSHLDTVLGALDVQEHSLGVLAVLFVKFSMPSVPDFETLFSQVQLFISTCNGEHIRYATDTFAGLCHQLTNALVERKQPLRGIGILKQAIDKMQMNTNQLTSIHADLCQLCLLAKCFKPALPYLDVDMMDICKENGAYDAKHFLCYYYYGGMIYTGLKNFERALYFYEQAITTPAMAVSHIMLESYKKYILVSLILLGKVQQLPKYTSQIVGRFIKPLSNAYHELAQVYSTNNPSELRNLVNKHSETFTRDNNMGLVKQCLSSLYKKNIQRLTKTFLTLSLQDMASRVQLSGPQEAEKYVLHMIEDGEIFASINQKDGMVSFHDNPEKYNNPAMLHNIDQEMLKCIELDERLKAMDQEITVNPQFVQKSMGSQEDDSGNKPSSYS
UniProt P19784, sequence (P19784 whole entry, looked up): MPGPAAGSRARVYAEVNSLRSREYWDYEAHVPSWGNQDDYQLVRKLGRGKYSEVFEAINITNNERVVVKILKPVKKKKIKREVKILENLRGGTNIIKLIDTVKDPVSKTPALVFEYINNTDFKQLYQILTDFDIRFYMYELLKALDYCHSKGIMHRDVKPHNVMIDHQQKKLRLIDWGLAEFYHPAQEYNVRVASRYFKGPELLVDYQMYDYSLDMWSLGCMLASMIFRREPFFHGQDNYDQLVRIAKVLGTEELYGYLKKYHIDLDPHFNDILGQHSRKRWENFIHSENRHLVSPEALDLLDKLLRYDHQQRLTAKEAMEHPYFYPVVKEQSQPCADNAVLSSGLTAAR
UniProt Q9Y3X0, sequence (Q9Y3X0 whole entry, looked up): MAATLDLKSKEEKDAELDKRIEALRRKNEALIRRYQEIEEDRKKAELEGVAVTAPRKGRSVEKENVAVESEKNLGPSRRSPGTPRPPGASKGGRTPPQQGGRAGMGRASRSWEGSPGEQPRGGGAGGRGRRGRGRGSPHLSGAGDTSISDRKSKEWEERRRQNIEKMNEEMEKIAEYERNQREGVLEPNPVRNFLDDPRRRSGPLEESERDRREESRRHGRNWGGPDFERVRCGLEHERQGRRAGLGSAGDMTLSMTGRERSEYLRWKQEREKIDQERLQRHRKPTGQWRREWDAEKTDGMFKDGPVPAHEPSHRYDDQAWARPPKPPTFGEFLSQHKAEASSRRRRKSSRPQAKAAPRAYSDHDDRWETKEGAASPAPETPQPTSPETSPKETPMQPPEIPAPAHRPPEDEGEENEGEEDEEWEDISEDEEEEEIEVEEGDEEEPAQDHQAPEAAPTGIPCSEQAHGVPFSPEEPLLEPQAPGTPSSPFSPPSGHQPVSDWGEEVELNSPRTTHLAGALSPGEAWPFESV
UniProt P86791, sequence (P86791 whole entry, looked up): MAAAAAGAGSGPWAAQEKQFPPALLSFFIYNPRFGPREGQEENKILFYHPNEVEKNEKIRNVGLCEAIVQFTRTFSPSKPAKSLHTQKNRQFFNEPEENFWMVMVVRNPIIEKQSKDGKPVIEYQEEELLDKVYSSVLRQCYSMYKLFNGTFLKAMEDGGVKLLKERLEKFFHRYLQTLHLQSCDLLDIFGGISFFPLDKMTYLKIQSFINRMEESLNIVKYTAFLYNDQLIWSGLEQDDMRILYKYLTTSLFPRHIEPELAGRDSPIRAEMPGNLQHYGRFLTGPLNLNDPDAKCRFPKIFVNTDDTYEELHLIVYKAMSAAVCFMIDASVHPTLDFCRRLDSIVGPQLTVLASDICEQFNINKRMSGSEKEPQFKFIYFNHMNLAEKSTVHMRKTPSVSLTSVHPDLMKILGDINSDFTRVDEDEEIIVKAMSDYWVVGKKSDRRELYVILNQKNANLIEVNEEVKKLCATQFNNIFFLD
UniProt Q96LT7, sequence (Q96LT7 whole entry, looked up): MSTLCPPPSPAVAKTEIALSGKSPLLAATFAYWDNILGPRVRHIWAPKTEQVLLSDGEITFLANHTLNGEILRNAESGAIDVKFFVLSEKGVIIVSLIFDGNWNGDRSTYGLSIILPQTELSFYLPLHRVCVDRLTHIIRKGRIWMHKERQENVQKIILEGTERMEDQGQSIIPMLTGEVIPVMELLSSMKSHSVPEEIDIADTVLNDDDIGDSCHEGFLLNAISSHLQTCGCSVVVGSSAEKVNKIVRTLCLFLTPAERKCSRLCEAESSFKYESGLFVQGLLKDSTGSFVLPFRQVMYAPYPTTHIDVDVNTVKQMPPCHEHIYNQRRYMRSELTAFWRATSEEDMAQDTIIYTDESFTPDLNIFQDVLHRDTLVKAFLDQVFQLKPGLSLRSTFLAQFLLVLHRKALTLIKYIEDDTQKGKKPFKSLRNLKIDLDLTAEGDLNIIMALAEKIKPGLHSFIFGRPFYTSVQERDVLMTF
UniProt P45973, sequence (P45973 whole entry, looked up): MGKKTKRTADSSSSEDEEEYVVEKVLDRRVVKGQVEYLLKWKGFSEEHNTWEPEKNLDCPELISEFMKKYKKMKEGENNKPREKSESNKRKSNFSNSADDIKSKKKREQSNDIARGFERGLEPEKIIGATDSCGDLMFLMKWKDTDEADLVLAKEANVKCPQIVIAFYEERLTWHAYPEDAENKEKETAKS
UniProt Q99653, sequence (Q99653 whole entry, looked up): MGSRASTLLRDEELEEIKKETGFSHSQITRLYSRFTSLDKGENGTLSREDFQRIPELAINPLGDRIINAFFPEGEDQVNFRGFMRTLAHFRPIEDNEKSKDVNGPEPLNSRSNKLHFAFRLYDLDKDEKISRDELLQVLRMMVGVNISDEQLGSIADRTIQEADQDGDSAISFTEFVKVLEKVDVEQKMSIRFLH

Compound in the first test: C[C@@H](Oc1cc(-c2cnn(C3CCNCC3)c2)cnc1N)c1c(Cl)ccc(F)c1Cl [crizotinib]
In words: log2 fold change, soluble protein after heating vs DMSO (PISA); higher = thermal stabilisation; K562 cells, 10 uM, 30 min; active = over 0.2 and 3.5 SD of the protein, either way, in both replicates (recomputed). The gist of the method:
(§1)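 Values are thermal stability changes relative to control samples and are taken from duplicates. They are stated as log2 fold changes. Before quantification by TMTpro 16plex LC-MS/MS with equalised channel sums, K562 cells at 2×10^6 cells/mL were treated with 10 μM compound for 30 min, heated in aliquots for 3 min across 48°C-58°C, pooled, extracted in PBS with 0.5% NP-40 at 4°C, and centrifuged at 21,000xg for 90 min to give the soluble supernatant.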
Take CHP1 (UniProt Q99653): the log2 fold change is 0.109.

For CES2 isoform 4 (UniProt O00748), the log2 fold change was 0.154.

For CPT2 (UniProt P23786), the log2 fold change is -0.42.

Consider CNN2 (UniProt Q99439), for which the log2 fold change is -0.058.

Regarding CBX5 (UniProt P45973), the log2 fold change was 0.128.

For the target CNOT4 isoform 6 (UniProt O95628), the log2 fold change is 0.031.

As to CD55 isoform 7 (UniProt P08174), the log2 fold change is 0.081.

Regarding CPT1A (UniProt P50416), the log2 fold change is 0.546 (active).

For CD81 (UniProt P60033), the log2 fold change is 0.162.

Regarding CRK (UniProt P46108), the log2 fold change was -1.02 (active).

For the target CSK (UniProt P41240), the log2 fold change was -0.033.

Regarding CELF2 isoform 3 (UniProt O95319), the log2 fold change is 0.098.

For the target CDK5RAP3 isoform 4 (UniProt Q96JB5), the log2 fold change is -0.054.

Consider CSNK2A2 (UniProt P19784), for which the log2 fold change was -0.132.

Consider CCZ1 (UniProt P86791), for which the log2 fold change is -0.278 (active).

For the target CBR1 (UniProt P16152), the log2 fold change is 0.048.

With CHAMP1 (UniProt Q96JM3), the log2 fold change is -0.154.

In the case of CHMP4C (UniProt Q96CF2), the log2 fold change is -0.007.

On to CBS (UniProt P35520), for which the log2 fold change is 0.044.

Take COX15 (UniProt Q7KZN9): the log2 fold change was -0.015.

As to CDAN1 (UniProt Q8IWY9), the log2 fold change was 0.024.

Turning to CDC26 (UniProt Q8NHZ8), the log2 fold change is 0.153.

COPS3 (UniProt Q9UNS2): the log2 fold change was 0.003.

For the target CALCOCO2 isoform 4 (UniProt Q13137), the log2 fold change was -0.355 (active).

For the target CASP10 isoform 4 (UniProt Q92851), the log2 fold change was -0.102.

Turning to C9orf72 (UniProt Q96LT7), the log2 fold change is -0.134.

Turning to CSNK2A1 (UniProt P68400), the log2 fold change was -0.04.

For the target CCNB1 (UniProt P14635), the log2 fold change was -0.021.

Consider CHCHD1 (UniProt Q96BP2), for which the log2 fold change was -0.54 (active).

CERT isoform 3 (UniProt Q9Y5P4): the log2 fold change was 0.102.

On to CCDC9 (UniProt Q9Y3X0), for which the log2 fold change is 0.016.

As for CAMKK2 (UniProt Q96RR4), the log2 fold change was 0.106.

In the case of COMT (UniProt P21964), the log2 fold change was 0.352 (active).

On to CCNK isoform 4 (UniProt O75909), for which the log2 fold change was -0.023.

For the target CDC42BPA isoform 6 (UniProt Q5VT25), the log2 fold change is -0.477 (active).

C9orf64 (UniProt Q5T6V5): the log2 fold change was -0.329.

Compound in another test: C[C@@H]1COCCN1C2=NC(=NC(=C2)C3(CC3)S(=O)(=O)C)C4=C5C=CNC5=CC=C4
Described as above. The gist of the method:
as §1
CHP1 (UniProt Q99653): the log2 fold change was -0.061.

Regarding CES2 isoform 4 (UniProt O00748), the log2 fold change is 0.03.

Take CPT2 (UniProt P23786): the log2 fold change was 0.06.

In the case of CNN2 (UniProt Q99439), the log2 fold change is 0.058.

For CBX5 (UniProt P45973), the log2 fold change is -0.037.

With CNOT4 isoform 6 (UniProt O95628), the log2 fold change was 0.056.

For the target CD55 isoform 7 (UniProt P08174), the log2 fold change was -0.096.

Take CPT1A (UniProt P50416): the log2 fold change is 0.02.

CD81 (UniProt P60033): the log2 fold change is 0.107.

As to CRK (UniProt P46108), the log2 fold change is 0.008.

Consider CSK (UniProt P41240), for which the log2 fold change is 0.112.

Consider CELF2 isoform 3 (UniProt O95319), for which the log2 fold change was 0.006.

Take CDK5RAP3 isoform 4 (UniProt Q96JB5): the log2 fold change was 0.044.

With CSNK2A2 (UniProt P19784), the log2 fold change is 0.039.

On to CCZ1 (UniProt P86791), for which the log2 fold change is 0.009.

On to CBR1 (UniProt P16152), for which the log2 fold change was 0.052.

For CHAMP1 (UniProt Q96JM3), the log2 fold change was 0.074.

CHMP4C (UniProt Q96CF2): the log2 fold change is -0.256.

For the target CBS (UniProt P35520), the log2 fold change is 0.023.

Take COX15 (UniProt Q7KZN9): the log2 fold change was 0.041.

As to CDAN1 (UniProt Q8IWY9), the log2 fold change was 0.175.

Consider CDC26 (UniProt Q8NHZ8), for which the log2 fold change is 0.016.

Consider COPS3 (UniProt Q9UNS2), for which the log2 fold change was 0.047.

Turning to CALCOCO2 isoform 4 (UniProt Q13137), the log2 fold change was -0.106.

In the case of CASP10 isoform 4 (UniProt Q92851), the log2 fold change was 0.015.

Consider C9orf72 (UniProt Q96LT7), for which the log2 fold change is -0.024.

With CSNK2A1 (UniProt P68400), the log2 fold change was 0.016.

Regarding CCNB1 (UniProt P14635), the log2 fold change is -0.044.

With CHCHD1 (UniProt Q96BP2), the log2 fold change was -0.203.

In the case of CERT isoform 3 (UniProt Q9Y5P4), the log2 fold change was 0.079.

In the case of CCDC9 (UniProt Q9Y3X0), the log2 fold change is -0.063.

Take CAMKK2 (UniProt Q96RR4): the log2 fold change was -0.045.

In the case of COMT (UniProt P21964), the log2 fold change was 0.053.

In the case of CCNK isoform 4 (UniProt O75909), the log2 fold change is 0.073.

With CDC42BPA isoform 6 (UniProt Q5VT25), the log2 fold change was -0.016.

For the target C9orf64 (UniProt Q5T6V5), the log2 fold change is 0.091.
